Measured values taken from PubChem BioAssay (EPA / NIEHS).
Activity calls are given as the source filed them. The calls were made as follows: active = hit-call score of the fitted dose curve at least 0.9, where 1 is the maximum; inactive = score below 0.9.

Tests used:
[1] = APR_HepG2_P-H2AX_72hr: Apredica 72-hour HepG2 Assay for H2AX Phosphorylation (AID 2282916); conditions: imaging, actives raise or lower the signal;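 also: phospho-histone H2A.x immunostain intensity per cell marking DNA damage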
In short: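 Following 72 hr treatment with 0.39–200 uM compound, HepG2 cells were formaldehyde-fixed, permeabilized and stained for phospho-H2A.x; signal was measured by high-content imaging and fitted bidirectionally against DMSO controls.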

[2] = APR_HepG2_MitoMembPot_72hr: Apredica 72-hour HepG2 Assay for Mitochondrial Membrane Potential (AID 2282917); conditions: imaging, actives raise or lower the signal
In short: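 Membrane potential read by MitoTracker Red CMXRos (250 nM, 30 min, pre-fixation) fluorescence imaging of HepG2 after 72 hr exposure. Ten concentrations, 0.39–200 uM, duplicate wells, 0.5% DMSO; fitted in both directions against DMSO baseline.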

[3] = APR_HepG2_MitoticArrest_72hr: Apredica 72-hour HepG2 Assay for Mitotic Arrest (AID 2282918); conditions: high-content imaging, actives raise or lower the signal
In short: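 HepG2 cells treated 72 h at 0.39–200 uM, 0.5% DMSO final; formaldehyde-fixed, stained with Hoechst 33342 and phospho-histone H3 antibody, imaged by high-content fluorescence; bidirectional fit versus DMSO.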

[4] = APR_HepG2_MicrotubuleCSK_72hr: Apredica 72-hour HepG2 Assay for Microtubule CSK Stabilty (AID 2282919); conditions: HepG2 microtubule cytoskeleton, high-content imaging, actives raise or lower the signal
In short: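 Read-out is tubulin fluorescence intensity from high-content imaging of HepG2 cells, with nuclei identified by Hoechst 33342. Treatment lasts 72 h at 0.39–200 uM, and curves are fitted bidirectionally against the DMSO negative control.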

[5] = APR_HepG2_P-H2AX_24hr: Apredica 24-hour HepG2 Assay for H2AX Phosphorylation (AID 2282920); conditions: high-content imaging, actives raise or lower the signal
In short: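 HepG2 cells dosed 24 h at 0.39–200 uM (10 points, duplicate, 0.5% DMSO final). Formaldehyde-fixed and permeabilized, then immunostained for phospho-H2A.x with Hoechst. Fluorescence quantified by high-content imaging, fitted bidirectionally versus DMSO.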

[6] = APR_HepG2_StressKinase_72hr: Apredica 72-hour HepG2 Assay for Stress Kinase (AID 2282921); conditions: HepG2 stress kinase (phospho-c-Jun) imaging, actives raise or lower the signal
In short: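 Fluorescence intensity of Cy3-tagged anti-phospho-c-Jun antibody, quantified per cell from Hoechst-defined nuclei across six images per well, served as the read-out following 72 h exposure (0.39–200 uM, 0.5% v/v DMSO).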

[7] = APR_HepG2_StressKinase_24hr: Apredica 24-hour HepG2 Assay for Stress Kinase (AID 2282922); conditions: HepG2 stress kinase (phospho-c-Jun) imaging, actives raise or lower the signal
In short: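 HepG2, 24 hr dosing, 0.39–200 uM in duplicate, 0.5% DMSO; formaldehyde fix (3.7%), 0.5% Triton X-100; anti-phospho-c-Jun + Cy3 secondary, Hoechst counterstain; ArrayScan imaging; bidirectional curve fit vs DMSO baseline.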

[8] = APR_HepG2_p53Act_72hr: Apredica 72-hour HepG2 Assay for p53 Activation (AID 2282923); conditions: high-content imaging, actives raise or lower the signal;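 also: average cellular p53 protein immunofluorescence intensity in HepG2 cells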
In short: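 HepG2 monolayers receive test compounds in duplicate at ten concentrations (0.39 through 200 uM) for 72 hr. They are then formaldehyde-fixed, antibody-labelled for p53, Hoechst-stained and imaged, with activity fitted bidirectionally versus DMSO.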

[9] = APR_HepG2_MitoMass_72hr: Apredica 72-hour HepG2 Assay for Mitochondrial Mass (AID 2282924); conditions: high-content imaging, actives raise or lower the signal;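 also: MitoTracker Red CMXRos stain intensity per cell imaged as mitochondrial mass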
In short: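 HepG2, 72 hr cmpd, 10 conc 0.39–200 uM in dup, DMSO 0.5% v/v. MitoTracker Red CMXRos 250 nM 30 min pre-fix; formaldehyde 3.7% fix 30 min RT. HCS imaging, gain/loss fit vs DMSO.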

[10] = APR_HepG2_NuclearSize_72hr: Apredica 72-hour HepG2 Assay for Nuclear Size (AID 2282925); conditions: high-content imaging, actives raise or lower the signal
In short: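 HepG2; cpd 0.39–200 uM, 10 conc, duplicate; 72 h; DMSO 0.5% v/v; fix 3.7% formaldehyde 30 min RT; Triton permeabilization; Hoechst 2 ug/mL; HCS imaging 20x; nuclear diameter; gain/loss fit vs DMSO.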

[11] = ATG_CRE_CIS: Attagene CIS-FACTORIAL HepG2 Assay for human cAMP Responsive Element (CRE) binding protein 3 (AID 2282926); conditions: HepG2 CRE cis-reporter, Attagene multiplexed mRNA; actives raise or lower the signal
In short: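 HepG2 cells transiently transfected with cis-element-driven multiple reporter transcription units; CRE reporter mRNA measured 24 h after dosing by RT-PCR, 6-FAM labelling, HpaI digestion and capillary electrophoresis. Bidirectional fit versus DMSO baseline.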

[12] = biological target: CCAAT/enhancer-binding protein beta (Homo sapiens) (UniProt P17676); assay: ATG_C_EBP_CIS: Attagene CIS-FACTORIAL HepG2 Assay for human CCAAT/Enhancer Binding Protein (C/EBP) beta (AID 2282927); conditions: HepG2 Attagene cis-factorial transcription factor reporter; actives raise or lower the signal
In short: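 Changes in reporter mRNA, rather than exogenous chimeric receptor activity, reflect native C/EBP signalling in transfected HepG2 cells dosed for 24 h; transcripts are detected by RT-PCR and capillary electrophoresis.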

[13] = ATG_CMV_CIS: Attagene CIS-FACTORIAL HepG2 Assay for human CMV (Internal Marker) (AID 2282928); conditions: HepG2 CMV promoter reporter, transcription factor profiling; actives raise or lower the signal;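 also: endpoint acts as a background internal control marker rather than a target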
In short: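 HepG2 cells transiently transfected with multiple cis-regulated reporter units; 24 h compound exposure. Reporter mRNA quantified by RT-PCR, 6-FAM primer-extension labeling, HpaI digestion and capillary electrophoresis; bidirectional fitting against DMSO baseline.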

[14] = ATG_DR4_LXR_CIS: Attagene CIS-FACTORIAL HepG2 Assay for human Liver X Receptor (LXR), DR4 submotif (AID 2282929); conditions: HepG2 Attagene DR4 cis-reporter, mRNA transcription; actives raise or lower the signal
In short: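 HepG2 cells were transiently transfected with multiple cis-regulated reporter units and dosed for 24 hours. The DR4 reporter mRNA was quantified by RT-PCR, 6-FAM labelling and capillary electrophoresis. Bidirectional fits used DMSO as baseline.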

[15] = biological target: Aryl hydrocarbon receptor (Homo sapiens) (UniProt P35869); assay: ATG_Ahr_CIS: Attagene CIS-FACTORIAL HepG2 Assay for human Aryl Hydrocarbon Receptor (Ahr) (AID 2282930); conditions: HepG2 AhR cis-factorial reporter transcription; actives raise or lower the signal
In short: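 HepG2, transient MRTU (cis) transfection, 24 h exposure. RNA → cDNA → PCR → 6-FAM primer extension → HpaI 2 h 37 C → CE. Fit: bidirectional, DMSO baseline.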

[16] = ATG_AP_1_CIS: Attagene CIS-FACTORIAL HepG2 Assay for human Activator Protein 1 (AP-1) (AID 2282931); conditions: HepG2 Attagene cis-factorial AP-1 reporter mRNA; actives raise or lower the signal
In short: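 HepG2 cells transiently transfected with cis-element-driven reporter transcription units, dosed for 24 hours. Reporter mRNA measured by RT-PCR, 6-FAM labelling, HpaI digestion and capillary electrophoresis. Bidirectional fitting against DMSO baseline.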

[17] = ATG_AP_2_CIS: Attagene CIS-FACTORIAL HepG2 Assay for human Activator Protein 2 (AP-2) (AID 2282932); conditions: HepG2 AP-2 cis-reporter, Attagene transcription factor profiling; actives raise or lower the signal
In short: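 Step one: transient transfection of HepG2 with reporter transcription units. Step two: 24 h chemical exposure. Step three: RNA extraction, RT-PCR, labelled fragment analysis by capillary electrophoresis; DMSO serves as baseline.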

[18] = ATG_BRE_CIS: Attagene CIS-FACTORIAL HepG2 Assay for human Bone Morphogenetic Protein (BMP) Response Element (BRE) (AID 2282933); conditions: HepG2 BMP response element reporter, Attagene transcription factor profiling; actives raise or lower the signal
In short: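 After a 24 h chemical treatment, transiently transfected HepG2 cells were lysed for RNA; reporter transcripts were quantified by fluorescent RT-PCR and capillary electrophoresis, normalised to DMSO.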

[19] = biological target: Retinoic acid receptor alpha (Homo sapiens) (UniProt P10276); assay: ATG_DR5_RAR_CIS: Attagene CIS-FACTORIAL HepG2 Assay for human Retinoic Acid Receptor Alpha (RARE), DR5 submotif (AID 2282934); conditions: HepG2 Attagene cis-factorial RARE DR5 reporter, mRNA; actives raise or lower the signal;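 as to AC50: reporter responds to endogenous RAR alpha beta and gamma in HepG2 not RARA alone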
In short: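 HepG2, transient cis-reporter transfection, 24 h exposure. mRNA readout: RT-PCR, FAM label, HpaI cut, capillary electrophoresis. DMSO baseline, gain/loss fitting.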

[20] = biological target: Transcription factor E2F1 (Homo sapiens) (UniProt Q01094); assay: ATG_E2F_CIS: Attagene CIS-FACTORIAL HepG2 Assay for human E2F Transcription Factor 1 (AID 2282935); conditions: HepG2 Attagene cis-reporter, E2F reporter RNA transcripts; actives raise or lower the signal
In short: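 Total RNA from 24 h-treated, reporter-transfected HepG2 cells undergoes DNase I treatment, oligo(dT) reverse transcription, PCR and 6-FAM primer extension before capillary electrophoresis.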

Measured: AC50

CCAAT/enhancer-binding protein beta (Homo sapiens), sequence (P17676 whole entry, looked up): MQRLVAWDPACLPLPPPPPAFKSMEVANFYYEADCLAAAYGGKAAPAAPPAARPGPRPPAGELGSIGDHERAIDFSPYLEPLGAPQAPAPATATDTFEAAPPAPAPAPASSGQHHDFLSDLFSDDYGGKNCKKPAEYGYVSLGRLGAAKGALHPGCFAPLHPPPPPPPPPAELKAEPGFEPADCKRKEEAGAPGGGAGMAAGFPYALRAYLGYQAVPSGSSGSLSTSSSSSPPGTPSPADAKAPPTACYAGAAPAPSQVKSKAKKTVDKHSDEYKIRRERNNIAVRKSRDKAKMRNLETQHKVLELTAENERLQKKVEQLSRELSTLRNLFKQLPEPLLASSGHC
Aryl hydrocarbon receptor (Homo sapiens), sequence (P35869 whole entry, looked up): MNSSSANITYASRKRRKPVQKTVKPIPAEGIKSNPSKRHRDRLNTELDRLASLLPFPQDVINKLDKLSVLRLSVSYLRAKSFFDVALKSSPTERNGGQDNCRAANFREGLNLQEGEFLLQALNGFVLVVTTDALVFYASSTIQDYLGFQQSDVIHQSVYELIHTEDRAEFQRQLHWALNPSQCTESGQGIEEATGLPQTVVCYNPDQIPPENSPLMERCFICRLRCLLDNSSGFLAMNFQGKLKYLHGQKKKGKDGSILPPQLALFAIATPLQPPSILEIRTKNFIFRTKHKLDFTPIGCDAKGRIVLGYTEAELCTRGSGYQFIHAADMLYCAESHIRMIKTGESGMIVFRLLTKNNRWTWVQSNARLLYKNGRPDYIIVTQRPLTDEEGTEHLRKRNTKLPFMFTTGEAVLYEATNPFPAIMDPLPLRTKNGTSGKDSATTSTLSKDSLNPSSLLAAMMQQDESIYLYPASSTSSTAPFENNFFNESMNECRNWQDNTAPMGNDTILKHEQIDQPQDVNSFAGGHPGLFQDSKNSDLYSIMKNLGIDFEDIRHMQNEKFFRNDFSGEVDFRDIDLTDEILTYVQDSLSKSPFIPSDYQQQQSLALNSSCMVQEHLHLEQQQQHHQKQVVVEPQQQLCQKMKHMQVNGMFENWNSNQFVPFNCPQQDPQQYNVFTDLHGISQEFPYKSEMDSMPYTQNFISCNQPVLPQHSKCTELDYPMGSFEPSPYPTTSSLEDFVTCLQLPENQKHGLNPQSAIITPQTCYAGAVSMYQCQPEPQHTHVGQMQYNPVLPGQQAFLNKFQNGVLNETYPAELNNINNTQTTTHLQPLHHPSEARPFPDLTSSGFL
Transcription factor E2F1 (Homo sapiens), sequence (Q01094 whole entry, looked up): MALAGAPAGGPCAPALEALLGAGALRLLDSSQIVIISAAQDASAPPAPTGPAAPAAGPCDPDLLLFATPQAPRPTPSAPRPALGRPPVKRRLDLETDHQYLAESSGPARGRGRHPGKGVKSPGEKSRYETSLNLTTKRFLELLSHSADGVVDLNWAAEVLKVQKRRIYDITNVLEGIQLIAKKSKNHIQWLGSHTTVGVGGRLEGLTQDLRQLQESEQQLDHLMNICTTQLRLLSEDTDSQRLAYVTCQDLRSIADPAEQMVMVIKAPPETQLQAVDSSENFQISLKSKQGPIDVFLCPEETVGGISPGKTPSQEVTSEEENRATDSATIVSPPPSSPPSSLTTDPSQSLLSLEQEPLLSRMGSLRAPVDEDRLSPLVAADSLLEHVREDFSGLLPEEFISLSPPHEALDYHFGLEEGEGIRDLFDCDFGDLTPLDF
Retinoic acid receptor alpha (Homo sapiens), sequence (P10276 whole entry, looked up): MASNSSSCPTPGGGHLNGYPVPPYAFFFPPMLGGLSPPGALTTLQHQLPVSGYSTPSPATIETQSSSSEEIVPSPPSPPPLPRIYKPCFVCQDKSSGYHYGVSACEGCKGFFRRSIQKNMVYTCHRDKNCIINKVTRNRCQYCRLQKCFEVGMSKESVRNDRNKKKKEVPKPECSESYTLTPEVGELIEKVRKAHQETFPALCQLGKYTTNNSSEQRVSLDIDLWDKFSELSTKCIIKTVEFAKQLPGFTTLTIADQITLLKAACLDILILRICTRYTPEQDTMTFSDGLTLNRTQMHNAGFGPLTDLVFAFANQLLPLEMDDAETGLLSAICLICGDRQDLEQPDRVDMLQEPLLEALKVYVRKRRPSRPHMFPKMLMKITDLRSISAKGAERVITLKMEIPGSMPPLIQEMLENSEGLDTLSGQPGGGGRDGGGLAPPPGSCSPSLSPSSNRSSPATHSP

CC(C)c1cccc(C(C)C)c1N1C(=O)c2ccc(O)cc2C1=O
inactive: [2] | [9] | [10] | [12] | [13] | [15] | [17] | [18] | [20]
active: [1] 6.16 µM | [3] 6.04 µM | [4] 14.8 µM | [5] 44 µM | [6] 6.1 µM | [7] 8.52 µM | [8] 3.01 µM | [11] 56 µM | [14] 12.1 µM | [16] 24.1 µM | [19] 5.9 µM

CNCc1ccc(NC(=O)c2c[nH]c3c2C(=O)CCC3)cc1
active: [15] 4.66 µM
not listed: [19]
inactive: all other assays above

O=C1OC(=O)C2C3C=CC(C3)C12 (stereo not given)
not listed: [19]
inactive: all other assays above

Cn1c(=O)cc(Oc2ccc(F)cc2F)c2cnc(NCC(C)(C)O)nc21
not listed: [19]
inactive: all other assays above

CC1=CC(=O)CC(C)(C)C1
not listed: [19]
inactive: all other assays above

CC[C@H](C)C(=O)O[C@H]1C[C@@H](C)C=C2C=C[C@H](C)[C@H](CC[C@@H]3C[C@@H](O)CC(=O)O3)[C@H]21
active: [1] 5.29 µM | [3] 4.53 µM | [5] 2.46 µM | [8] 3.64 µM | [9] 131 µM | [14] 52.4 µM
not listed: [19]
inactive: all other assays above

CCCCCCc1ccc(O)cc1O
active: [3] 33.7 µM | [5] 101 µM | [7] 158 µM | [13] 33.4 µM | [14] 44.4 µM
inactive: all other assays above
